# PubChem BioAssay
# Calls of active or inactive are those of the source. Unless noted, the rule behind the calls is not given here.
# How the values were obtained:
# [1] = tested on: XIP peptide (Xip251-270) binding; assay: XIP fragment 251-270 binding compounds – biochemical, small-molecule microarray, fluorescence 635/667 nm, 0.1 µg/mL protein, primary screen (AID 1182); details: fluorescent protein binding, 635 nm, higher = more signal, called active from +8 up or from −8 down
# XIP peptide (Xip251-270) = assay: compounds binding XIP fragment 251-270 – biochemical, small-molecule microarray, fluorescence 635/667 nm, 0.5 µg/mL protein, primary screen (AID 1183); details: fluorescence 635 nm, higher = more signal
# [2] = blood-stage malaria parasite viability loss – strain 3D7, DAPI fluorescence, 100 nL, primary screen (AID 1184);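 note: parasites grown inside human red blood cells in medium with human serum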; details: P. falciparum 3D7 growth, 3 d, higher = more signal
# [3] = target: Homeobox protein Hox-A13 (Mus musculus) (UniProt Q62424); assay: disruptors of Hoxa13 oligonucleotide interaction – biochemical, fluorescence polarization, labeled oligonucleotide, primary screen (AID 1185); details: Hoxa13:DNA binding, 15 min, higher = more signal, called active from +8 up or from −8 down
# [4] = blockers of DNA damage checkpoint Chk1 activation – imaging, HeLa, hydroxyurea, phospho-Chk1 antibody, percent positive cells, primary screen (AID 1186); details: hydroxyurea-induced phospho-Chk1 immunofluorescence imaging, higher = more signal
# [5] = blockers of DNA damage checkpoint Chk1 activation – imaging, HeLa, hydroxyurea, phospho-Chk1 nuclear intensity, primary screen (AID 1187); details: hydroxyurea-induced phospho-Chk1 immunofluorescence imaging, higher = more signal
# Homeobox protein Hox-A13 (Mus musculus), sequence (Q62424 whole entry, looked up): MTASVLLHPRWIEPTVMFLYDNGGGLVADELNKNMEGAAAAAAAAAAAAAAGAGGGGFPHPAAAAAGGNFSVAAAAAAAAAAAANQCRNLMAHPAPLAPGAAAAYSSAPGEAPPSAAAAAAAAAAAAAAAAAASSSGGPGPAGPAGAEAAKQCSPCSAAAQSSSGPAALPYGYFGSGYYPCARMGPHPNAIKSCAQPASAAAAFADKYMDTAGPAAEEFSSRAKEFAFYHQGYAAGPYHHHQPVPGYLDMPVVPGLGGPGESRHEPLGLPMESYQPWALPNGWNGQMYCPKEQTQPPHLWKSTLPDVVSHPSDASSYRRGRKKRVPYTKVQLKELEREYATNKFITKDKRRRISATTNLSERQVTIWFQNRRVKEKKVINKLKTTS
SMILES,composite z-score [1],composite z-score (XIP peptide (Xip251-270)),z-score [2],z-score [3],z-score [4],z-score [5]
C=CCC(OC(C)=O)[C@@H]1[C@@H](N(Cc2ccc(-c3cccc(C(F)(F)F)c3)o2)C(=O)c2ccc(C)cc2)c2cc(OCCCO)ccc2N1C(=O)c1ccc2ccccc2c1 (stereo partly drawn),0.579 (inactive),0.0901,-2.6,-0.683 (inactive),-0.793 (inactive),-0.595 (inactive)
CC(CO)N1C(=O)[C@@H]2[C@H]3C(=O)OCC=C[C@H]3OC23C=CCN(CCN2CCOCC2)C(=O)[C@@H]13 (stereo partly drawn),-0.0198 (inactive),0.154,0.177,-5.37 (inactive),-0.259 (inactive),-0.252 (inactive)
CCOC(=O)C[C@H]1[C@H](OC(=O)c2ccccc2-c2ccccc2)[C@@H](NC(=O)c2ccc(-c3ccccc3)cc2)c2cc(OCCCO)ccc2N1C(=O)c1ccc2ccccc2n1,-0.07 (inactive),0.421,-0.557,-1.48 (inactive),-0.145 (inactive),-0.0265 (inactive)
CC(=O)NCCCC[C@@H]1NC(=O)[C@@H]2C[C@H](C(=O)NCCCC[N+](C)(C)C)[C@H](c3ccc(O)cc3)N2C1=O,2.41 (inactive),0.842,-0.859,0.749 (inactive),-0.508 (inactive),-0.589 (inactive)
O=C1C2C=CC(C(O)c3ccccc3)N(Nc3ccccc3F)C2C(=O)N1c1ccccc1 (stereo not drawn),1.07 (inactive),0.726,0.199,-3.79 (inactive),0.237 (inactive),0.0511 (inactive)
CCCNC(=O)[C@@]1(c2ccc([N+](=O)[O-])cc2)CC(=O)N(C2CCCCC2)[C@@H]1c1ccc(CO)cc1,2.45 (inactive),0.73,-0.47,-3.27 (inactive),0.0926 (inactive),0.213 (inactive)
Cc1ccc(S[C@]2(C(=O)NCCCN(C)C)CC(=O)N(C3CCCCC3)[C@@H]2c2ccc(CO)cc2)cc1,0.332 (inactive),0.0388,-1.54,-1.9 (inactive),0.487 (inactive),0.866 (inactive)
O=C1NC(=O)C2C1C=CC(C(O)CCc1ccccc1)N2Nc1ccc(Cl)cc1Cl (stereo not drawn),0.157 (inactive),0.284,1.5,-5.96 (inactive),0.738 (inactive),0.185 (inactive)
C=CC[C@@]1(C(=O)N2CCOCC2)N=C(c2ccc(OCCCO)cc2)O[C@@H]1c1ccccc1CN=[N+]=[N-],0.74 (inactive),0.758,-2.26,-5.78 (inactive),0.0151 (inactive),0.349 (inactive)
CCOC(=O)C1=CC[C@@H](c2ccc(OCc3ccccc3)c(OC)c2)N(S(=O)(=O)c2ccc(C)cc2)[C@H]1c1ccc(SC)cc1,0.56 (inactive),0.569,-2.05,1.81 (inactive),-0.387 (inactive),-0.768 (inactive)
Cc1ccc(S[C@]2(C(=O)NCC(F)(F)F)CC(=O)N(C3CCCCC3)[C@@H]2c2ccc(CO)cc2I)cc1,-0.0988 (inactive),0.735,-0.142,-3.45 (inactive),0.148 (inactive),0.594 (inactive)
NC(=O)N1C(=O)C2C(C1=O)C1C=C(CCCO)C2C(c2cccs2)N1Cc1cccc(OC(F)(F)F)c1 (stereo not drawn),1.07 (inactive),0.577,0.379,-6.01 (inactive),-0.356 (inactive),-0.334 (inactive)
C=CCC(OC(C)=O)[C@@H]1[C@@H](N(Cc2cccc3ccccc23)C(=O)c2cccc3ccccc23)c2cc(OCCCO)ccc2N1C(=O)c1ccc(-c2ccccc2)cc1 (stereo partly drawn),0.71 (inactive),0.686,-2.37,-1.52 (inactive),0.305 (inactive),0.466 (inactive)
C=C(/C(=C/C[C@H](OC(C)=O)c1cccc(OCCO)c1)c1cnc2ccccc2c1)C(C)C,-0.328 (inactive),-0.179,-1.28,-4.29 (inactive),-0.192 (inactive),-0.139 (inactive)
COc1ccc([Si](C)(C)[C@@H]2[C@@H](CC(=O)N3Cc4ccccc4C[C@H]3CO)O[C@]3(C(=O)N(C)c4ccccc43)[C@H]2C)cc1,0.176 (inactive),0.773,-2.74,-6.03 (inactive),-1.6 (inactive),-0.901 (inactive)
CN(C)C(=O)[C@@]1(CCS(=O)(=O)c2ccccc2)N=C(c2ccc(OCCCO)cc2)O[C@H]1c1ccccc1,0.77 (inactive),0.704,-1.48,-6.87 (inactive),-0.13 (inactive),-0.0208 (inactive)
CCOC(=O)C1CCCCN1 (stereo not drawn),-0.679 (inactive),-0.0839,1.57,0.65 (inactive),0.0889 (inactive),0.0121 (inactive)
CC(C)C[C@@H]1NC(=O)[C@@H]2C[C@H](C(=O)NCCCCN(C)C)[C@H](c3cccc(OCCO)c3)N2C1=O,0.36 (inactive),0.755,-0.192,-3.41 (inactive),-0.232 (inactive),-0.455 (inactive)
[N-]=[N+]=Nc1ccccc1C[C@]1(C(N)=O)N=C(c2ccc(OCCCO)cc2)O[C@H]1c1ccccc1N=[N+]=[N-],0.635 (inactive),0.756,-2.65,-5.32 (inactive),-0.433 (inactive),-0.683 (inactive)
COc1ccc(NC(=O)O[C@H]2[C@H](OC(=O)Nc3ccccc3)[C@H](OC(=O)Nc3ccccc3)[C@@H](OC)O[C@@H]2CO)cc1,0.635 (inactive),0.934,-2.37,-6.24 (inactive),0.131 (inactive),0.288 (inactive)
O=C1C2C=CC(C(O)c3ccc(F)cc3)N(n3cnnc3)C2C(=O)N1Cc1ccccc1 (stereo not drawn),0.34 (inactive),0.854,-1.09,-0.994 (inactive),0.0044 (inactive),-1.28 (inactive)
CC(C)(C)N1CC=CC23O[C@@H]4C=CCCOC(=O)C4[C@H]2C(=O)N(CCO)[C@@H]3C1=O (stereo partly drawn),-0.692 (inactive),-0.421,-0.175,-4.92 (inactive),0.0024 (inactive),-0.528 (inactive)

SMILES,composite z-score [1],composite z-score (XIP peptide (Xip251-270)),z-score [2],z-score [3],z-score [4],z-score [5]
CC(C)(C)OC(=O)CC[C@]1(C(=O)NCC(O)CO)N=C(c2ccc(OCCCO)cc2)O[C@H]1c1ccccc1 (stereo partly drawn),0.0294 (inactive),0.628,-1.74,-4.14 (inactive),-0.703 (inactive),-0.886 (inactive)
O=C1O[C@H](c2ccccc2)[C@H](c2ccccc2)N2[C@H]1[C@@H](C(=O)O)[C@]1(C(=O)Nc3ccc(C#CC4=CCCCC4)cc31)[C@H]2c1ccc(O)cc1,0.406 (inactive),0.617,-0.628,-5.74 (inactive),-0.0146 (inactive),-0.19 (inactive)
COCC1=C2[C@@H](CCc3ccccc3)OB(O)C[C@@H]2[C@@H]2C(=O)C=CC(=O)[C@@H]2C1,0.796 (inactive),-0.154,-1.28,-6.27 (inactive),0.162 (inactive),0.398 (inactive)
CC(C)(C)OC(=O)CC[C@]1(C(=O)NCc2ccccc2)N=C(c2ccc(OCCCO)cc2)O[C@H]1c1ccccc1CN=[N+]=[N-],0.333 (inactive),0.688,-2.39,-1.28 (inactive),-0.654 (inactive),-0.865 (inactive)
O=C(NCc1ccccc1)[C@@H]1c2ccccc2C(=O)N(Cc2ccccc2C(F)(F)F)[C@H]1c1ccc(CO)cc1,0.55 (inactive),0.545,0.0452,-3.17 (inactive),-0.496 (inactive),-0.841 (inactive)
NC(=O)NCC#Cc1ccc2c(c1)[C@]1(C(=O)N2)[C@H](C(=O)NC[C@H](O)c2ccccc2)[C@H]2C(=O)O[C@H](c3ccccc3)[C@H](c3ccccc3)N2[C@@H]1c1ccc(OCCO)cc1,0.869 (inactive),0.528,-0.0803,-2.75 (inactive),0.179 (inactive),0.446 (inactive)
CC(C)C(=C=CC[C@H](O)c1cccc(OCCO)c1)C[C@H](O)c1cc(Cl)cc(Cl)c1O,-0.41 (inactive),0.594,-0.487,-4.22 (inactive),-0.568 (inactive),0.228 (inactive)
C#CCN([C@@H](Cc1ccc(O)cc1)C(=O)OC)[C@@H](/C=C/C1CC1)[C@H](O)Cc1ccccc1,-0.297 (inactive),-0.331,0.501,-7.49 (inactive),-0.453 (inactive),-0.368 (inactive)
C=CCN1C(=O)[C@@]2(CCS(=O)(=O)c3ccccc3)N=C(c3ccc(OCCCO)cc3)O[C@H]2c2ccccc21,0.404 (inactive),0.713,-2.05,-2.47 (inactive),-0.477 (inactive),-0.37 (inactive)
COCCOC(=O)N1C(=O)[C@@]2(c3cc(C#CC4=CCCCC4)ccc31)[C@H](C(=O)N1CCCCCCC1)[C@H]1C(=O)O[C@H](c3ccccc3)[C@H](c3ccccc3)N1[C@@H]2c1ccc(O)cc1,0.179 (inactive),0.695,-1.72,2.25 (inactive),-0.525 (inactive),-0.932 (inactive)
CC(CO)N1C(=O)[C@@H]2[C@H]3C(=O)OCC=C[C@H]3OC23C=CCN(C(C)(C)C)C(=O)[C@@H]13 (stereo partly drawn),-0.316 (inactive),0.0576,0.293,-5.22 (inactive),0.0116 (inactive),-0.602 (inactive)
COc1ccc(CN(C2=CC[C@@]3(C(N)=O)C(=O)C(Cl)=C(Cl)C(=O)[C@@]3(C#N)C2)S(=O)(=O)c2ccc(Br)cc2)cc1,0.68 (inactive),0.923,0.435,-6.44 (inactive),-0.207 (inactive),-0.179 (inactive)
Cc1cc(C)cc(N2C(=O)CSC2c2cccc([N+](=O)[O-])c2)c1 (stereo not drawn),0.397 (inactive),0.521,-0.0855,0.0457 (inactive),-0.251 (inactive),-0.335 (inactive)
CCCC[C@@H]1C[C@H]1[C@@H](NC(=O)c1cccs1)c1ccc(C(F)(F)F)cc1,-0.011 (inactive),-0.289,-0.41,-0.891 (inactive),0.984 (inactive),0.516 (inactive)
O=C1O[C@@H](c2ccccc2)[C@@H](c2ccccc2)N2[C@@H](c3ccccc3OCCO)[C@]3(C(=O)Nc4ccc(C#CCCO)cc43)[C@@H](C(=O)N3CCCCCCC3)[C@H]12,8.49 (active),1.02,-2.23,3.66 (inactive),-0.333 (inactive),-0.462 (inactive)
CN1C(=O)C2C=CC(C(O)c3ccccn3)N(N(c3ccccc3)c3ccccc3)C2C1=O (stereo not drawn),-0.365 (inactive),0.891,-0.215,-8.63 (active),0.46 (inactive),-0.024 (inactive)
COCCOC(=O)N1C(=O)[C@@]2(c3cc(C#CC4=CCCCC4)ccc31)[C@H](c1ccccc1OCCO)N1[C@H](c3ccccc3)[C@H](c3ccccc3)OC(=O)[C@H]1[C@@H]2C(=O)N1CCCCCCC1,0.549 (inactive),0.688,-2.05,4.13 (inactive),0.234 (inactive),0.347 (inactive)
C=CCNC(=O)[C@H]1[C@@H]2C(=O)O[C@@H](c3ccccc3)[C@@H](c3ccccc3)N2[C@@H](c2ccc(O)cc2)[C@]12C(=O)Nc1ccc(C#CC3(O)CCCCCC3)cc12,0.692 (inactive),0.466,-0.372,-3.96 (inactive),-0.165 (inactive),-0.244 (inactive)
O=c1n(-c2ccccc2)c(=O)n2n1CC(COc1ccccc1)=C([C@H](O)CCc1ccccc1)[C@@H]2CO,0.0148 (inactive),-0.407,-0.601,-7.77 (inactive),-0.268 (inactive),0.771 (inactive)
CCOC(=O)C[C@H]1[C@H](OC(=O)c2cc3ccccc3oc2=O)[C@@H](NC(=O)c2ccc(-c3ccccc3)cc2)c2cc(OCCCO)ccc2N1C(=O)c1ccccc1,0.411 (inactive),0.701,-1.95,0.455 (inactive),0.443 (inactive),0.769 (inactive)
CN1C(=O)C2C=CC(C(O)C#Cc3ccccc3)N(Nc3ccccc3)C2C1=O (stereo not drawn),0.783 (inactive),0.794,-0.351,-4.25 (inactive),-0.0435 (inactive),0.113 (inactive)
